Several values for one entry are separate records, joined by “and”; a condition that tells them apart may be missing. Equal entries are not always repeated. This is part of a sample that, as a whole, favours compounds with a hit. Of some 83,000 tested, about 20% had one in any assay.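 A percent growth of 40 corresponds to 60% growth inhibition; 0 means no net growth; -100 means all cells died. Active threshold: below 10.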 Activity calls are given as the source filed them.
What was measured:
Experiment in all cases: NCI-60 one-dose screen, 48 h (100 = growth as untreated, 0 = no growth, -100 = all killed)
Settings in all cases: 10 µM
RPMI-8226 leukemia = test system: RPMI-8226 leukemia
OVCAR-8 ovarian = test system: OVCAR-8 ovarian
OVCAR-5 ovarian = test system: OVCAR-5 ovarian
OVCAR-4 ovarian = test system: OVCAR-4 ovarian
SK-OV-3 ovarian = test system: SK-OV-3 ovarian
IGROV1 ovarian = test system: IGROV1 ovarian
HS 578T breast = test system: HS 578T breast
NCI/ADR-RES ovarian = test system: NCI/ADR-RES ovarian
T-47D breast = test system: T-47D breast
BT-549 breast = test system: BT-549 breast
MDA-MB-435 melanoma = test system: MDA-MB-435 melanoma
SW-620 colon = test system: SW-620 colon
MCF7 breast = test system: MCF7 breast
HCT-116 colon = test system: HCT-116 colon
HCC-2998 colon = test system: HCC-2998 colon
KM12 colon = test system: KM12 colon
OVCAR-3 ovarian = test system: OVCAR-3 ovarian

Measured: growth

CN(C)CCNc1cccc2sc3ccc(O)cc3c(=O)c12
inactive: RPMI-8226 leukemia 73.4% | OVCAR-8 ovarian 36% | OVCAR-5 ovarian 78.8% | OVCAR-4 ovarian 52.8% | SK-OV-3 ovarian 51.1% | IGROV1 ovarian 50.1% | HS 578T breast 69.4% | NCI/ADR-RES ovarian 45% | T-47D breast 64.4% | BT-549 breast 65.8% | MDA-MB-435 melanoma 29.3% | SW-620 colon 24.5% | MCF7 breast 27.8% | HCT-116 colon 25.3% | HCC-2998 colon 17.9% | KM12 colon 24.7%

O=c1[nH]cc(/C=N\Nc2ccccc2)c(=O)[nH]1
inactive: RPMI-8226 leukemia 76.5% | OVCAR-8 ovarian 46.7% | OVCAR-5 ovarian 68.4% | OVCAR-4 ovarian 84.4% | SK-OV-3 ovarian 62.2% | IGROV1 ovarian 53.9% | HS 578T breast 81.7% | NCI/ADR-RES ovarian 56.4% | T-47D breast 42.4% | BT-549 breast 82.5% | MDA-MB-435 melanoma 42.5% | SW-620 colon 46.6% | MCF7 breast 56.1% | HCT-116 colon 57% | HCC-2998 colon 76.9% | KM12 colon 37.9%

NCc1c(O)ccc2ccccc12
inactive: RPMI-8226 leukemia 101% | OVCAR-8 ovarian 103% | OVCAR-5 ovarian 96.9% | OVCAR-4 ovarian 111% | SK-OV-3 ovarian 96.9% | IGROV1 ovarian 94.7% | HS 578T breast 94.5% | NCI/ADR-RES ovarian 103% | T-47D breast 98.3% | BT-549 breast 101% | MDA-MB-435 melanoma 103% | SW-620 colon 107% | MCF7 breast 95.3% | HCT-116 colon 102% | HCC-2998 colon 102% | KM12 colon 96%

O=C1c2ccccc2CCC1(Br)Br
inactive: OVCAR-8 ovarian 38.6% | OVCAR-5 ovarian 25.8% | SK-OV-3 ovarian 95% | IGROV1 ovarian 88.4% | HS 578T breast 69.4% | NCI/ADR-RES ovarian 19.3% | MCF7 breast 21.6% | HCC-2998 colon 77.2% | KM12 colon 87.2%
active: RPMI-8226 leukemia 1.08% | OVCAR-4 ovarian -27.5% | T-47D breast -23.8% | BT-549 breast -31.9% | MDA-MB-435 melanoma 3.86% | SW-620 colon -45.5% | HCT-116 colon -90%

Cc1cc(N=C2C=CC(=[N+](C)C)C=C2)c(N)cc1N
inactive: RPMI-8226 leukemia 65.7% | OVCAR-8 ovarian 92.8% | OVCAR-5 ovarian 95.6% | OVCAR-4 ovarian 82.3% | SK-OV-3 ovarian 105% | IGROV1 ovarian 109% | HS 578T breast 94.5% | NCI/ADR-RES ovarian 80.4% | T-47D breast 87.1% | BT-549 breast 96.3% | MDA-MB-435 melanoma 101% | SW-620 colon 84.9% | MCF7 breast 68.8% | HCT-116 colon 82.2% | HCC-2998 colon 60.8% | KM12 colon 89%

Cn1c2nc3ccccc3c-2nc2ccccc21
inactive: RPMI-8226 leukemia 94.9% and 96.8% | OVCAR-8 ovarian 93% and 88.6% | OVCAR-5 ovarian 103% and 86.9% | OVCAR-4 ovarian 89.5% and 80.5% | SK-OV-3 ovarian 91.2% and 90.8% | IGROV1 ovarian 79.8% and 61.6% | HS 578T breast 83.4% and 87.5% | NCI/ADR-RES ovarian 99.3% and 93.6% | T-47D breast 78.9% and 72% | BT-549 breast 90.5% and 92.6% | MDA-MB-435 melanoma 109% and 125% | SW-620 colon 79% and 90% | MCF7 breast 77.3% and 67.5% | HCT-116 colon 92.7% and 80.9% | HCC-2998 colon 118% and 102% | KM12 colon 92.4% and 83.5%

CCC(C)(c1ccc(O)c(C)c1)c1ccc(O)c(C)c1
inactive: RPMI-8226 leukemia 84.1% | OVCAR-8 ovarian 103% | OVCAR-5 ovarian 101% | OVCAR-4 ovarian 91.9% | SK-OV-3 ovarian 50.8% | IGROV1 ovarian 85.5% | HS 578T breast 95% | NCI/ADR-RES ovarian 103% | BT-549 breast 192% | MDA-MB-435 melanoma 78.8% | SW-620 colon 111% | MCF7 breast 111% | HCT-116 colon 94% | HCC-2998 colon 107% | KM12 colon 94.6%
active: T-47D breast -5.53%

CCOC(=O)[C@]1(Br)CC[C@@]1(Br)C(=O)OCC
inactive: RPMI-8226 leukemia 96.8% | OVCAR-8 ovarian 95.6% | OVCAR-5 ovarian 104% | OVCAR-4 ovarian 101% | SK-OV-3 ovarian 112% | IGROV1 ovarian 52.1% | OVCAR-3 ovarian 133% | HS 578T breast 102% | NCI/ADR-RES ovarian 107% | T-47D breast 70.7% | BT-549 breast 123% | MDA-MB-435 melanoma 94.8% | SW-620 colon 76.2% | MCF7 breast 93.4% | HCT-116 colon 88.9% | HCC-2998 colon 124% | KM12 colon 142%

— PubChem BioAssay (NCI)
